Experimental data from PubChem BioAssay (NCI).
Compounds without any hit were thinned out: in the full panel of roughly 79,000, 15% have a hit. The source made the active and inactive calls. No stated cut-off is given here; in the data, active means growth inhibition above about 70%; inactive means the rest.

Legend:
[1] = NCI Yeast Anticancer Drug Screen. Data for the rad52 strain (AID 147);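 further: 0% = growth of vehicle-treated control cultures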; settings: S. cerevisiae rad52 mutant growth inhibition, stronger effect = higher value
Method in brief: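 Growth of repair-deficient yeast cells was compared between compound-treated and vehicle-treated cultures to give percent inhibition.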

[2] = NCI Yeast Anticancer Drug Screen. Data for the wt1 strain (AID 149);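 further: 0% = growth of vehicle-treated wt1 cultures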; settings: S. cerevisiae wt1 strain (SPY 50644) growth inhibition, stronger effect = higher value
Method in brief: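 Vehicle-normalised growth inhibition; strain wt1; compound exposure.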

[3] = NCI Yeast Anticancer Drug Screen. Data for the rad50EPP+ strain (AID 151);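 further: 0% = growth of vehicle-treated control cultures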; settings: S. cerevisiae rad50 mutant strain, stronger effect = higher value
Method in brief: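 Measured: growth inhibition of rad50EPP+ yeast. Reference: vehicle-treated controls. Screen uses strains with defined genetic alterations in DNA damage repair or cell cycle control.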

[4] = NCI Yeast Anticancer Drug Screen. Data for the mgt1 strain (AID 153); settings: S. cerevisiae mgt1 mutant growth inhibition, stronger effect = higher value
Method in brief: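 Compounds were applied to mgt1 mutant yeast, and growth was then compared against vehicle-treated control cultures to give percent inhibition.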

[5] = NCI Yeast Anticancer Drug Screen. Data for the rad50 strain (AID 155);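 further: 0% = growth of vehicle-only cultures of the same strain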; settings: S. cerevisiae rad50 strain growth inhibition, stronger effect = higher value
Method in brief: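 A DNA repair-deficient yeast mutant serves as the test organism; compound-induced growth inhibition is calculated against vehicle-treated cells.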

[6] = NCI Yeast Anticancer Drug Screen. Data for the mec2-1 strain (AID 157); settings: S. cerevisiae mec2-1 strain, stronger effect = higher value
Method in brief: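 Compounds were applied to mec2-1 yeast cells. Their growth was then compared with that of vehicle-treated cultures to give growth inhibition.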

[7] = NCI Yeast Anticancer Drug Screen. Data for the rad14 strain (AID 159);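 further: 0% = growth of vehicle-treated control cultures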; settings: S. cerevisiae rad14 strain growth inhibition, stronger effect = higher value
Method in brief: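 Vehicle-treated cultures served as the baseline for growth inhibition of a DNA repair-mutant yeast strain exposed to each compound.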

[8] = NCI Yeast Anticancer Drug Screen. Data for the sgs1 mgt1 strain (AID 161);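 further: 0% = growth of cultures given vehicle only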; settings: S. cerevisiae sgs1 mgt1 strain, stronger effect = higher value
Method in brief: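 Yeast cells carrying a defined DNA-repair defect were exposed to test compounds. Growth inhibition was measured relative to vehicle-treated controls.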

[9] = NCI Yeast Anticancer Drug Screen. Data for the CLN2oe strain (AID 163);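 further: 0% = growth of vehicle-only control cultures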; settings: S. cerevisiae CLN2oe strain, stronger effect = higher value
Method in brief: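 Cells of an engineered yeast line with disturbed cell-cycle regulation are treated with compound. Inhibition of growth is then calculated relative to the vehicle-treated reference.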

[10] = NCI Yeast Anticancer Drug Screen. Data for the cln2 rad14 strain (AID 165);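 further: 0% = growth equal to vehicle treated cultures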; settings: S. cerevisiae cln2 rad14 strain, stronger effect = higher value
Method in brief: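 Strain: cln2 rad14 yeast, altered in cell cycle control and DNA damage repair. Read-out: growth inhibition vs vehicle.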

[11] = NCI Yeast Anticancer Drug Screen. Data for the bub3 strain (AID 167); settings: S. cerevisiae bub3 mutant strain, stronger effect = higher value
Method in brief: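 Inhibition values come from growth of compound-treated mutant yeast normalised to vehicle-treated controls.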

[12] = NCI Yeast Anticancer Drug Screen. Data for the wt2 strain (AID 169);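 further: 0% = growth of vehicle-treated yeast cultures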; settings: S. cerevisiae wt2 strain growth inhibition, stronger effect = higher value
Method in brief: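 Growth of compound-treated yeast is measured and expressed as inhibition relative to vehicle-only controls.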

[13] = NCI Yeast Anticancer Drug Screen. Data for the mlh1 strain (AID 171);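 further: 0% = growth of vehicle-treated control cultures of the same strain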; settings: S. cerevisiae mlh1 strain growth inhibition, stronger effect = higher value
Method in brief: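 Test agents were incubated with yeast bearing a defined DNA damage repair or cell cycle control alteration; values are growth inhibition normalised to vehicle-treated cultures.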

[14] = NCI Yeast Anticancer Drug Screen. Data for the sgs1 strain (AID 173);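 further: 0% = growth of vehicle-only control cultures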; settings: S. cerevisiae sgs1 mutant, stronger effect = higher value
Method in brief: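 Strain with an altered DNA repair or cell cycle pathway exposed to compound. Growth then measured. Value = inhibition versus vehicle control.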

[15] = NCI Yeast Anticancer Drug Screen. Data for the mlh1 rad18 strain (AID 175); settings: S. cerevisiae mlh1 rad18 strain growth inhibition, stronger effect = higher value
Method in brief: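 A repair-deficient yeast strain is exposed to test compound, and growth is scored relative to vehicle-treated controls.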

[16] = NCI Yeast Anticancer Drug Screen. Data for the rad18 strain (AID 177); settings: S. cerevisiae rad18 mutant growth inhibition, stronger effect = higher value
Method in brief: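 DNA-repair-defective yeast; compound treatment; growth inhibition scored against vehicle.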

[17] = at 5.0 µM (retest, dose inferred, filed as 0.5)
[18] = at 50.0 µM (retest, dose inferred, filed as 5.0)

Measured: growth inhibition

O=C(CCSC1=NCCCN1)c1ccc(F)cc1
active: [1]; at 100.0 µM 99% | [2]; at 100.0 µM 98% | [3]; at 100.0 µM 98% | [4]; at 100.0 µM 99% | [5]; at 100.0 µM 96% | [6]; [18] 75% | [6]; at 50.0 µM 94.3% | [6]; at 100.0 µM 100% | [7]; at 100.0 µM 99% | [8]; [18] 93% | [8]; at 50.0 µM 91% | [9]; at 100.0 µM 98% | [11]; [18] 79% | [11]; at 50.0 µM 91.2% | [12]; at 100.0 µM 99% | [13]; at 100.0 µM 98% | [14]; at 100.0 µM 99% | [16]; at 100.0 µM 96%
inactive: [1]; at 1.2 µM -38% | [1]; at 3.7 µM -55% | [1]; at 11.0 µM -53% | [1]; at 33.0 µM 58% | [2]; at 1.2 µM -43% | [2]; at 3.7 µM -61% | [2]; at 11.0 µM -101% | [2]; at 33.0 µM 15% | [3]; at 1.2 µM -75% | [3]; at 3.7 µM -100% | [3]; at 11.0 µM -54% | [3]; at 33.0 µM 37% | [4]; at 1.2 µM -59% | [4]; at 3.7 µM -59% | [4]; at 11.0 µM -52% | [4]; at 33.0 µM -3% | [5]; at 1.2 µM -21% | [5]; at 3.7 µM -40% | [5]; [17] 24% | [5]; at 11.0 µM -34% | [5]; at 33.0 µM -34% | [5]; [18] 69% | [5]; at 50.0 µM 4.9% | [6]; at 1.2 µM -15% | [6]; at 3.7 µM 3% | [6]; [17] 17% | [6]; at 11.0 µM -52% | [6]; at 33.0 µM 55% | [7]; at 1.2 µM -19% | [7]; at 3.7 µM -50% | [7]; at 11.0 µM -54% | [7]; at 33.0 µM 23% | [8]; [17] 6% | [9]; at 1.2 µM -6% | [9]; at 3.7 µM -7% | [9]; at 11.0 µM -24% | [9]; at 33.0 µM 14% | [10]; [17] -3% | [10]; [18] 13% | [10]; at 50.0 µM 25.6% | [11]; at 1.2 µM -22% | [11]; at 3.7 µM -17% | [11]; [17] 12% | [11]; at 11.0 µM -23% | [11]; at 33.0 µM -26% | [11]; at 100.0 µM 68% | [12]; at 1.2 µM -12% | [12]; at 3.7 µM -13% | [12]; at 11.0 µM -5% | [12]; at 33.0 µM 34% | [13]; at 1.2 µM -32% | [13]; at 3.7 µM -73% | [13]; at 11.0 µM -23% | [13]; at 33.0 µM -13% | [14]; at 1.2 µM -41% | [14]; at 3.7 µM -52% | [14]; at 11.0 µM -58% | [14]; at 33.0 µM -29% | [15]; [17] 24% | [15]; [18] 48% | [15]; at 50.0 µM 14.9% | [16]; at 1.2 µM -13% | [16]; at 3.7 µM -23% | [16]; at 11.0 µM -22% | [16]; at 33.0 µM 21%
